Measurements reported in the supplement of paper PMC10849652.
Of roughly 7,900 targets only a part is listed; those with a hit were picked by preference. About 0.6% of all pairs of compound and target were hits.

Assays:
Assay in all cases: log2 fold change, soluble protein after heating vs DMSO (PISA); higher = thermal stabilisation; K562 cells, 10 uM, 30 min; active = over 0.2 and 3.5 SD of the protein, either way, in both replicates (recomputed)
[1] = compound: C1=CC=C(C=C1)[C@H](COC2=CC3=C(C=C2)NC(=O)N3)NC(=O)C4=CC=CN(C4=O)CC5=CC(=C(C=C5)F)F
In short: (§1)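 Values are thermal stability changes relative to control samples and are taken from duplicates. They are stated as log2 fold changes. Before quantification by TMTpro 16plex LC-MS/MS with equalised channel sums, K562 cells at 2×10^6 cells/mL were treated with 10 μM compound for 30 min, heated in aliquots for 3 min across 48°C-58°C, pooled, extracted in PBS with 0.5% NP-40 at 4°C, and centrifuged at 21,000xg for 90 min to give the soluble supernatant.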

[2] = compound: CC1=C(SC2=C1C(=N[C@H](C3=NN=C(N32)C)CC(=O)N)C4=CC=C(C=C4)Cl)C
In short: as §1

[3] = compound: CC1=C2C(=CC=C1)N=C(N(C2=O)C3=CC=CC=C3C)CN4C=NC5=C(N=CN=C54)N
In short: as §1

[4] = compound: Cc1sc2c(c1C)C(c1ccc(Cl)cc1)=N[C@@H](CC(=O)OC(C)(C)C)c1nnc(C)n1-2
In short: as §1

[5] = compound: c1ccc([C@@H]2C[C@H]2NC2CCNCC2)cc1
In short: as §1

Measured: log2 fold change

MLST8 (UniProt Q9BVC4)
Chain of UniProt Q9BVC4 (Q9BVC4 whole entry, looked up): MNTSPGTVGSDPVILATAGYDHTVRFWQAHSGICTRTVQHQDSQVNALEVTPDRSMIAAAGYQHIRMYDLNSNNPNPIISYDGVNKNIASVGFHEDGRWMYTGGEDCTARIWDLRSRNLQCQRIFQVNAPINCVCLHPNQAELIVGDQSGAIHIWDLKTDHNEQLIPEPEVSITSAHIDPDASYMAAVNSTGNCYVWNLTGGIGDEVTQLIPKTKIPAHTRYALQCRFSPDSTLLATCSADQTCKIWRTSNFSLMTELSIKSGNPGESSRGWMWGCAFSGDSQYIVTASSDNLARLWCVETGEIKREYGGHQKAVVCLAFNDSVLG
inactive: [1] -0.038 | [2] 0.062 | [3] 0.082 | [4] -0.05 | [5] -0.071

OGFR (UniProt Q9NZT2)
Chain of UniProt Q9NZT2 (Q9NZT2 whole entry, looked up): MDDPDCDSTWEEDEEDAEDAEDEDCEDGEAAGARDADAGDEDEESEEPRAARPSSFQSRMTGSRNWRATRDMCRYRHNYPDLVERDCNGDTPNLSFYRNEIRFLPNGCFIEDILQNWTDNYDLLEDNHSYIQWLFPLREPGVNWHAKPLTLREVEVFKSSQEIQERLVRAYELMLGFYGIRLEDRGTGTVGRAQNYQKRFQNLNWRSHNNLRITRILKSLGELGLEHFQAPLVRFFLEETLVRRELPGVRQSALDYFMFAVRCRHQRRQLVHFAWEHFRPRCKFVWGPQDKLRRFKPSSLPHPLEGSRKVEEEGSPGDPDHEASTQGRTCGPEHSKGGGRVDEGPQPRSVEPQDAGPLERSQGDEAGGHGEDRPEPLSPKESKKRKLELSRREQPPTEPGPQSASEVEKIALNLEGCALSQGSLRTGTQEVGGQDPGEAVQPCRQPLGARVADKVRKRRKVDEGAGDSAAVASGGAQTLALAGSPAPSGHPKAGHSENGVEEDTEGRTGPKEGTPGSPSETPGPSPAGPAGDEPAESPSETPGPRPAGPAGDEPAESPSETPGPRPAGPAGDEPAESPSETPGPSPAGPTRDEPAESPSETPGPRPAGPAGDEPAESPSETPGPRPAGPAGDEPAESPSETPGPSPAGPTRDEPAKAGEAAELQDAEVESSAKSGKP
inactive: [1] -0.016 | [2] -0.057 | [3] 0.016 | [4] 0.095 | [5] -0.046

OXSR1 (UniProt O95747)
inactive: [1] -0.039 | [2] 0.048 | [3] 0.096 | [4] -0.003 | [5] -0.03

OSBP (UniProt P22059)
Chain of UniProt P22059 (P22059 whole entry, looked up): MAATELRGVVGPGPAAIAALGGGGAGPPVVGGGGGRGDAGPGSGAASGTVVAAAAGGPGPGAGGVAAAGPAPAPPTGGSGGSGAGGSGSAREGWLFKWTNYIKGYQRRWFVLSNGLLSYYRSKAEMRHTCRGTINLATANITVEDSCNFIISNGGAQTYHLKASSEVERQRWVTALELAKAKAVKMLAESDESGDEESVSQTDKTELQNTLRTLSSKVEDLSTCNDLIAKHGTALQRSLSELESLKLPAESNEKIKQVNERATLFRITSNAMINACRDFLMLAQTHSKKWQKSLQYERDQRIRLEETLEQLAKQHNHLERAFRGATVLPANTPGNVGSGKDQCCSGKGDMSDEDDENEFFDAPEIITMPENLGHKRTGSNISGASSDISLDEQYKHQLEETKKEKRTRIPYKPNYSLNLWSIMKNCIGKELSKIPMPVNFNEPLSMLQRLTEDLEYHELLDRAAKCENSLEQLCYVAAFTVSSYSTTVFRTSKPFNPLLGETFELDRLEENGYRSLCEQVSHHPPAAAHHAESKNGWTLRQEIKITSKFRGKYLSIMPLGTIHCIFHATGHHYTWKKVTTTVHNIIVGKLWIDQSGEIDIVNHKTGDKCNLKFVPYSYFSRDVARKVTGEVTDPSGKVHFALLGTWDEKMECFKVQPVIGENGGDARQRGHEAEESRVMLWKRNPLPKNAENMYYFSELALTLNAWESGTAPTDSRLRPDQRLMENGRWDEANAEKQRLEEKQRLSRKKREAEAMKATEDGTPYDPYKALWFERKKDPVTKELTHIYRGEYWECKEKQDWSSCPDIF
inactive: [1] 0.015 | [2] 0.084 | [3] 0.076 | [4] -0.002 | [5] 0.031

NFATC2IP (UniProt Q8NCF5)
inactive: [1] -0.051 | [2] 0.18 | [3] 0.039 | [4] -0.088 | [5] 0.156

MYH16 (UniProt Q9H6N6)
inactive: [1] -0.164 | [2] -0.042 | [3] -0.142 | [4] 0.069 | [5] -0.034

NCAPH (UniProt Q15003)
inactive: [1] -0.067 | [2] 0.011 | [3] 0.109 | [4] -0.007 | [5] 0.001

PACS1 (UniProt Q6VY07)
inactive: [1] -0.02 | [2] 0.042 | [3] 0.033 | [4] 0.002 | [5] -0.014

NEK3 (UniProt P51956)
inactive: [2] 0.204 | [3] 0.053 | [4] -0.032 | [5] -0.094

MYO19 (UniProt Q96H55)
inactive: [1] -0.07 | [2] 0.016 | [3] 0.146 | [5] 0.088

OPHN1 (UniProt O60890)
inactive: [1] -0.209 | [2] 0.033 | [4] 0.008 | [5] 0.07

MT-ATP6 (UniProt P00846)
inactive: [2] -0.065 | [3] 0.076 | [4] -0.223 | [5] -0.035
active: [1] -0.828

NUDT6 (UniProt P53370)
Chain of UniProt P53370 (P53370 whole entry, looked up): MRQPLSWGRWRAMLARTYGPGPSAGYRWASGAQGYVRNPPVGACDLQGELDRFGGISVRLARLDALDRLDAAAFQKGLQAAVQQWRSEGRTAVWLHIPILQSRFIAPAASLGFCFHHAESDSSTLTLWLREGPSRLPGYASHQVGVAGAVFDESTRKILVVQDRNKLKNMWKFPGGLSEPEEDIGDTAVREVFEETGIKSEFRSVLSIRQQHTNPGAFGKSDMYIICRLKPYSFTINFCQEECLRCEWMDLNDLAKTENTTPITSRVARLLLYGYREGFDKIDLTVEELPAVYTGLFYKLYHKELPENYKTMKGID
inactive: [2] 0.073 | [3] 0.34 | [4] -0.023 | [5] -0.212

NUDT21 (UniProt O43809)
inactive: [1] 0.013 | [2] 0.021 | [3] 0.011 | [4] -0.01 | [5] 0.001

NCAPD2 (UniProt Q15021)
Chain of UniProt Q15021 (Q15021 whole entry, looked up): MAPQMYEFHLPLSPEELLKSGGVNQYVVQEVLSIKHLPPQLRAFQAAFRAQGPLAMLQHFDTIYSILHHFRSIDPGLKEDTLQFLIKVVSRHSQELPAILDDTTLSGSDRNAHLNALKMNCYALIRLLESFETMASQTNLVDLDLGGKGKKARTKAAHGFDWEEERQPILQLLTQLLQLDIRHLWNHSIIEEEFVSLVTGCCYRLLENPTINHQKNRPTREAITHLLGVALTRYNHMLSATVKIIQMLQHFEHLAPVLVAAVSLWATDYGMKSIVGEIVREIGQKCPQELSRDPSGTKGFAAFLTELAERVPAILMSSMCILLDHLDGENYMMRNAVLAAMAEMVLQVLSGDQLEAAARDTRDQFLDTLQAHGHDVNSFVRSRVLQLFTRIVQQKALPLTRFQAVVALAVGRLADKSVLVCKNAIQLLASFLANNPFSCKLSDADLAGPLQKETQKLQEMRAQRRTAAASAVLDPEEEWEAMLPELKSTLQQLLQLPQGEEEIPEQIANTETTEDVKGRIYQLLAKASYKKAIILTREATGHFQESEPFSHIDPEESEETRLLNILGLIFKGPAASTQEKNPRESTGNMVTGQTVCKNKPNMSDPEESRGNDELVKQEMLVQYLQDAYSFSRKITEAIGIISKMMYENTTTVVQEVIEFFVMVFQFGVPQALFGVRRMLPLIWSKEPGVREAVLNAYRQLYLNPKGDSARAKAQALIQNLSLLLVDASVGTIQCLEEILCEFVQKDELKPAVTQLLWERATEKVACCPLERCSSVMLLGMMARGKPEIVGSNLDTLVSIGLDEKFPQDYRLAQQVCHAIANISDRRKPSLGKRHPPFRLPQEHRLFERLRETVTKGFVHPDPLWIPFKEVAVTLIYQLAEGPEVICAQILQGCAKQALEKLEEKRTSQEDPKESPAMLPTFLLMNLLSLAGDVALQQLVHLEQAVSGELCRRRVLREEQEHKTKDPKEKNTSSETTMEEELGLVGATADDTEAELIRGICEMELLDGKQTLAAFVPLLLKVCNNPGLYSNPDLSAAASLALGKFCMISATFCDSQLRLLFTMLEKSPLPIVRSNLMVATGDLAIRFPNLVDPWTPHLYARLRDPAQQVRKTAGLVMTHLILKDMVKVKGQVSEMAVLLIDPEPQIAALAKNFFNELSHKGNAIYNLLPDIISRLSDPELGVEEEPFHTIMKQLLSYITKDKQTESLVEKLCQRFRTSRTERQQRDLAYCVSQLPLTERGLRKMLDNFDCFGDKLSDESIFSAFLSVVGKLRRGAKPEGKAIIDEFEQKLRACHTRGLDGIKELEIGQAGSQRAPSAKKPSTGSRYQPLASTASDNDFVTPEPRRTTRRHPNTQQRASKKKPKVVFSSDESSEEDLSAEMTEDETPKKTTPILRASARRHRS
inactive: [1] -0.078 | [2] 0.04 | [3] 0.044 | [4] 0.016 | [5] 0.007

MPHOSPH8 isoform 2 (UniProt Q99549)
Chain of UniProt Q99549 (Q99549 whole entry, looked up): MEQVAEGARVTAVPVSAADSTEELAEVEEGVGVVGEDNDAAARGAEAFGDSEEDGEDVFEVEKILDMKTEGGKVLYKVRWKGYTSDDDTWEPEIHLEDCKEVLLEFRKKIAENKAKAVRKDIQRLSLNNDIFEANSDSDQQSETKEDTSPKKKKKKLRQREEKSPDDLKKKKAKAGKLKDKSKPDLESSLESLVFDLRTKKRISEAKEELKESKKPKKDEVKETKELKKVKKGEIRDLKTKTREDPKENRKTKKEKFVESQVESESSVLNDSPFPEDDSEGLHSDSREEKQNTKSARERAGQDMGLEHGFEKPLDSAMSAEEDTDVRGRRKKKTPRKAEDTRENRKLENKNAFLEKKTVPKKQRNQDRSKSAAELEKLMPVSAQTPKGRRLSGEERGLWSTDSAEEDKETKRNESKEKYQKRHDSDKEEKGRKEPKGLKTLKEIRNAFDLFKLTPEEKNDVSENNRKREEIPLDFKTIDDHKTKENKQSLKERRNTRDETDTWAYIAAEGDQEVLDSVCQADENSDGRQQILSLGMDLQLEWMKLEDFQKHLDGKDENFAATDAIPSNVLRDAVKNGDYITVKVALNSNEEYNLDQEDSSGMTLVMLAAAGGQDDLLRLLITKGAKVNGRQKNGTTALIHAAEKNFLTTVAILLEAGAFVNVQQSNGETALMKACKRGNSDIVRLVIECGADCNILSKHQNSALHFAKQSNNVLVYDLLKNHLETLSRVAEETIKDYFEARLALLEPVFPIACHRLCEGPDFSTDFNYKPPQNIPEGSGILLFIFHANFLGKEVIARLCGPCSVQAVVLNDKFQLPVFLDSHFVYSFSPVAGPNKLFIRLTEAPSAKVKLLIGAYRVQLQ
inactive: [2] -0.064 | [3] -0.009 | [4] 0.089 | [5] 0.061

NA, A0A2R8Y3M9
inactive: [1] -0.093 | [2] -0.069 | [5] 0.161

MSANTD2 (UniProt Q6P1R3)
inactive: [3] 0.06 | [4] 0.028

MOB2 isoform 3 (UniProt Q70IA6)
inactive: [1] -0.015 | [2] 0.129 | [4] 0.067 | [5] -0.096

NA, A0A1W2PSA9
inactive: [2] -0.046 | [4] 0.006 | [5] 0.104

MITF (UniProt O75030)
inactive: [3] -0.059

NDUFA7 (UniProt M0R0N0)
inactive: [1] -0.091 | [3] 0.23

PAK1 isoform 2 (UniProt Q13153)
Chain of UniProt Q13153 (Q13153 whole entry, looked up): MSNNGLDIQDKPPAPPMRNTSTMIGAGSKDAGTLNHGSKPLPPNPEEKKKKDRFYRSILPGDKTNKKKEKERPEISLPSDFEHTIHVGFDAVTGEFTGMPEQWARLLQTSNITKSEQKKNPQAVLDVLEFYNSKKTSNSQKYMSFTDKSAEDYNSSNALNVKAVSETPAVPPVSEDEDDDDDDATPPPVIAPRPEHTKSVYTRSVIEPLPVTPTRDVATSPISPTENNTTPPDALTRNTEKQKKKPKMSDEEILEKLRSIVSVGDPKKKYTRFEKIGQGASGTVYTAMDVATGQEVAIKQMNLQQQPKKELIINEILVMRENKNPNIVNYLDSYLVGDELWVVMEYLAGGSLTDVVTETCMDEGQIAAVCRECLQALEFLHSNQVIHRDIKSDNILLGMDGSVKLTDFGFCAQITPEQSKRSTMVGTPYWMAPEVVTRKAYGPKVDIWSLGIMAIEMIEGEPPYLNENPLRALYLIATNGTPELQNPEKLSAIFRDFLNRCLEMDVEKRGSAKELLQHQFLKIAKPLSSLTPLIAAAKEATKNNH
inactive: [1] -0.152 | [2] 0.097 | [3] -0.113 | [4] -0.02 | [5] -0.092

MON1A (UniProt Q86VX9)
inactive: [1] 0.1 | [4] -0.071

MLX (UniProt Q9UH92)
inactive: [1] -0.055 | [2] 0.032 | [4] 0.093 | [5] -0.011

MRM2 (UniProt Q9UI43)
inactive: [2] 0.021 | [3] 0.071 | [4] 0 | [5] -0.052

MRPS5 (UniProt P82675)
inactive: [1] -0.017 | [2] 0.009 | [3] -0.03 | [4] 0.063 | [5] -0.077

MLH1 (UniProt P40692)
inactive: [1] 0.192 | [2] 0.007 | [4] -0.109 | [5] -0.065

NAP1L1 (UniProt B7Z9C2)
inactive: [1] 0.003 | [3] 0.134
